Screens as filed in PubChem.
An excerpt weighted towards active compounds, which were near 3.1% of everything screened.
Nrf2 block = blocks Nrf2 signaling | 2.1% of 360,000 active | Potency, µM (doses to about 46 µM), for inactives: at the highest dose activity change, negative = inhibition, most hits filed as inhibitors | A549 ARE-Fluc reporter, luciferase luminescence, 18-24 h; also: % is scaled to controls: 0 for no effect and ±100 for the full control effect; nearly all actives have a fitted effect of over 60% in size
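In this cell-based qHTS, ARE-driven firefly luciferase in A549 cells reports Nrf2 activity; the luminescent signal after BugLite lysis is the measured value, with a prior CellTiter-Fluor read for cell health.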
TrxR1 substrate = substrates of rat thioredoxin reductase 1 | Potency, µM (series often up to 114 µM), for inactives: top-dose activity change, negative = substrate turnover | AID 588456 | O89049 | 0.01% of 390,000 active | purified TrxR1 substrate turnover, NADPH consumption readout; also: % is scaled to controls: 0 for no effect and ±100 for the full control effect; nearly all actives have a fitted effect of over 50% in size
Target sequence (O89049 whole entry, looked up): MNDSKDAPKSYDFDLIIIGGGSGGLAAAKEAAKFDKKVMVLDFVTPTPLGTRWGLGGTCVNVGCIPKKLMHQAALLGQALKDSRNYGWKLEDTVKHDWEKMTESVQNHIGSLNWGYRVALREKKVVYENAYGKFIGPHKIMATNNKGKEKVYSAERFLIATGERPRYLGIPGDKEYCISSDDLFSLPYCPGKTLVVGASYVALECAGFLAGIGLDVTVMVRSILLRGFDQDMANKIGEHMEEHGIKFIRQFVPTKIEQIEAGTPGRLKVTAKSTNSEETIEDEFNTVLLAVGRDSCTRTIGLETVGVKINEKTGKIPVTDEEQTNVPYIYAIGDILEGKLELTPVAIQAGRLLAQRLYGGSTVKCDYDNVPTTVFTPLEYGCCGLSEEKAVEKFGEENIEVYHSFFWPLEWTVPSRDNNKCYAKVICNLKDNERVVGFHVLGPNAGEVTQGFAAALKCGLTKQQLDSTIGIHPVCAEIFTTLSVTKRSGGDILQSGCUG
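Rat TrxR1, dispensed at 90 nM, was prereduced with 400 uM NADPH (final) for 5 min at ~22 deg C, then incubated with compound 15 min before 400 uM selenite. A first-read NADPH fluorescence drop versus no-compound background flagged substrates.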
Mito fusion act = blocks mitochondrial division or promotes mitochondrial fusion; S. cerevisiae fusion-defective mutant growth rescue, CellTiterGlo 48 h; Potency, µM (top dose mostly 46.1 µM), inactives show at the highest dose growth rescue (activation), usual class: activators; 0.23% of 320,000 active; AID 485298; also: % of control where 0% means no effect; nearly all actives have a fitted effect of over 45% in size
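Read-out: ATP-based luminescence (CellTiterGlo, 10 min ambient) reporting growth of fusion-defective ts yeast after 48 hours at 37C on glycerol/ethanol YPEG medium in the presence of compound.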
mIDH1 inhibitor = blocks human mutant IDH1 R132H enzyme; AID 602179; 0.093% of 390,000 active; O75874; IDH1-R132H enzyme, NADPH consumption, diaphorase/resazurin fluorescence; Potency, µM (highest dose often 76.6 µM), for the others: at the top dose activity change, negative = inhibition, actives largely listed as inhibitors; also: % is scaled to controls: 0 for no effect and ±100 for the full control effect; nearly all actives have a fitted effect of over 65% in size
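IDH1-R132H (0.5 ug/mL) preincubated 30 min with compound, then NADPH (0.016 mM) and alpha-KG (2 mM) added; 80 min at RT, pH 7.5. Remaining NADPH coupled via diaphorase/resazurin to fluorescence (540/590 nm); concentration-response curves normalized to no-enzyme control.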
A549 tox-1 = kills or reduces viability of A549 cells in Nrf2 counter-screen; A549 ARE-Fluc cells, CellTiter-Fluor viability, 18-24 h; AID 504648; Potency, µM (titrated, usually from 46 µM), for inactives: at the top dose activity change, negative = cytotoxicity, most hits filed as inhibitors; 0.16% of 390,000 active; also: % is scaled to controls: 0 for no effect and ±100 for the full control effect
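Cytotoxicity counterscreen: CellTiter-Fluor fluorescence was measured in A549 ARE_Fluc cells after 18-24 h of compound exposure in a concentration series. The subsequent BugLite luminescent read reports ARE-luciferase activity.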
TrxR1 inh = inhibitors of rat thioredoxin reductase 1 | Potency, µM (doses to about 114 µM), without a hit: at the top dose activity change, negative = inhibition, hits mostly inhibitors | AID 588453 | recombinant rTrxR1, NADPH fluorescence consumption, selenite substrate | 1% of 390,000 active | O89049; also: % is scaled to controls: 0 for no effect and ±100 for the full control effect; nearly all actives have a fitted effect of over 65% in size
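Rat TrxR1 (90 nM in the dispensed reagent) was pre-reduced with 400 uM NADPH for 5 min at room temperature, then incubated with compound for 15 min. After 400 uM selenite was added, NADPH fluorescence (Ex 340/Em 450 nm) was followed for 8 min.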
FLuc enzyme inh = blocks purified firefly luciferase in Nrf2 counterscreen; AID 720522; purified firefly luciferase, luminescence inhibition; Potency, µM (series often up to 57.5 µM), for inactives: at the top dose activity change, negative = inhibition, usual class: inhibitors; shares compounds with Nrf2 block; 4% of 1,400 active; also: % is scaled to controls: 0 for no effect and ±100 for the full control effect; nearly all actives have a fitted effect of over 65% in size
A549 tox-2 = toxic to A549 ARE-Fluc cells in Nrf2 counterscreen; shares compounds with Nrf2 block; Potency, µM (top dose mostly 46.1 µM), for the others: at the highest dose activity change, negative = cytotoxicity, most hits filed as inhibitors; 2% of 1,400 active; AID 720523; A549 ARE-Fluc cells, cytotoxicity counterscreen;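 also: cells exposed to compounds for 18 to 24 hours; % is scaled to controls: 0 for no effect and ±100 for the full control effect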
Nrf2 ARE inh = Nrf2 inhibition confirmed, A549 ARE-luciferase | shares compounds with Nrf2 block | A549 ARE-firefly luciferase reporter, luminescence | Potency, µM (titrated, usually from 46.1 µM), inactives show at the highest dose activity change, negative = inhibition, hits mostly inhibitors | 74% of 1,400 active | AID 720524; also: % is scaled to controls: 0 for no effect and ±100 for the full control effect; nearly all actives have a fitted effect of over 65% in size
Starred values were filed as active, the others as inactive; ! = a repeat was not active; [ ] = dose if it differs, or a comment. Calls follow the shape of the dose curve; as a rule, active = well fitted curve in the direction sought with a large enough effect; inconclusive = small, poorly fitted or top-dose-only effect, or another doubt; inactive = no such curve, though single readings can be large; an effect the other way counts as inactive or inconclusive. Potency is read from the fitted curve at half-maximal effect.

For COc1ccc(-c2nnc3n2N=C(c2ccc(OC)cc2OC)CS3)cc1 the results were Nrf2 block 20% and A549 tox-1 -5%.
CCOC(=O)c1cc(-c2ccccc2)n(-c2cccc(C(=O)N(C)c3ccc(C)cc3)c2)c1C was read as TrxR1 substrate 3%[57.1 µM], mIDH1 inhibitor 1%, A549 tox-1 inconclusive and TrxR1 inh 28%[57.1 µM].
Screening CC(=NNC(=S)N1CCC1)c1ccccn1 returned Nrf2 block 0.13µM*, TrxR1 substrate -5%, mIDH1 inhibitor 4%, A549 tox-1 inconclusive, TrxR1 inh 7.1µM*, FLuc enzyme inh -18%, A549 tox-2 inconclusive and Nrf2 ARE inh 0.65µM*.
`CC(C)CNc1nc(N)c([N+](=O)[O-])c(N2CCCCCC2)n1` gave Nrf2 block 9.2µM*, TrxR1 substrate -12%, Mito fusion act 21%, mIDH1 inhibitor -1%, A549 tox-1 -2%, TrxR1 inh -4%, FLuc enzyme inh -2%, A549 tox-2 1% and Nrf2 ARE inh 8.2µM*.
CCOC(=O)c1sc2ccccc2c1S(=O)(=O)NCc1ccc(F)cc1 was read as Nrf2 block -24%, TrxR1 substrate -3%[57.1 µM], mIDH1 inhibitor -1%, A549 tox-1 6% and TrxR1 inh 16%[57.1 µM].
CN1C(C(=O)Nc2ccc(OC(F)(F)F)cc2)=CC(c2cccs2)=NS1(=O)=O was read as Nrf2 block 3.7µM*!, TrxR1 substrate 0%, Mito fusion act -5%, mIDH1 inhibitor 8%, A549 tox-1 1%, TrxR1 inh 16%, FLuc enzyme inh -2% and A549 tox-2 -26%.
`COCCCNC(=O)C1CCC(Cn2c(=O)c3sccc3n(C)c2=O)CC1` (stereo unspecified) gave Nrf2 block -2%, TrxR1 substrate 4%[57.1 µM], mIDH1 inhibitor 10%, A549 tox-1 4% and TrxR1 inh 15%[57.1 µM].
Screening Cc1ccc(C(=O)CNc2cccc([N+](=O)[O-])c2)cc1 returned Nrf2 block 7%, TrxR1 substrate 7%[57.1 µM], Mito fusion act -4%, mIDH1 inhibitor -3%, A549 tox-1 -1% and TrxR1 inh 7%.
COc1ccc(N(C(C)C(=O)N2CCC(Cc3ccccc3)CC2)S(C)(=O)=O)cc1 (stereo unspecified) was read as Nrf2 block 6.5µM*, TrxR1 substrate -3%[57.1 µM], Mito fusion act 1%, mIDH1 inhibitor 7%, A549 tox-1 -20%, TrxR1 inh 24%[57.1 µM], FLuc enzyme inh 3%, A549 tox-2 -8% and Nrf2 ARE inh 18µM*.
`O=C(Nc1ccc(F)cc1)c1cc(S(=O)(=O)N2CCCCC2)cs1` gave Nrf2 block 8.2µM*, TrxR1 substrate -1%, Mito fusion act 6%, mIDH1 inhibitor 4%, A549 tox-1 -25%, TrxR1 inh 17%, FLuc enzyme inh 1%, A549 tox-2 -10% and Nrf2 ARE inh 7.3µM*.
